Data published in PMC7862700, “An all-to-all approach to the identification of sequence-specific readers for epigenetic DNA modifications on cytosine”.

Experiments:
Test in all cases: DAPPL (digital affinity profiling via proximity ligation, sequencing); 10 mM Tris-HCl pH 7.5, 50 mM NaCl, 1 mM DTT, 4% glycerol, room temperature, 30 min; GST-TFs on glutathione beads, 16-mer random dsDNA library, 0.1% formaldehyde crosslink after washing; high values mean tight binding
Conditions in all cases: protein: recombinant; tags: N-terminal GST; dsDNA, one strand shown
FLI1 = molecular target: T1, FLI1 (Homo sapiens, UniProt Q01543 1-452)
T1 sequence: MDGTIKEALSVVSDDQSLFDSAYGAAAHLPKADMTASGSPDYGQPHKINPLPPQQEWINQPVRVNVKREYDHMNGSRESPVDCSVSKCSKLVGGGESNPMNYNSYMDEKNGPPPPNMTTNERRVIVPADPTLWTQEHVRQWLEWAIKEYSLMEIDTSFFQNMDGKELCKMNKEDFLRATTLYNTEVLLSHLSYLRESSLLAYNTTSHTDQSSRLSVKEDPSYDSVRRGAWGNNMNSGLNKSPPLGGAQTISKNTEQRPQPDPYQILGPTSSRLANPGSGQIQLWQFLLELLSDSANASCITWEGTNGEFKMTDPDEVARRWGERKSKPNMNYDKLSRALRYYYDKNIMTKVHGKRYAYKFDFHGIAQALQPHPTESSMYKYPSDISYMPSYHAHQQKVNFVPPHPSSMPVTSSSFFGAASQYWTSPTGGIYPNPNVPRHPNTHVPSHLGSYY
Method in brief: (§1)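 Pools were built from human transcription factors expressed in yeast as GST fusions, captured on glutathione beads and DNA-barcoded, along with a tag-only sample. Incubation with 200 nmole of a 16-mer random double-stranded DNA library lasted 30 min at room temperature in Tris/NaCl/DTT/glycerol buffer, and was followed by washing, 0.1% formaldehyde crosslinking, proximity ligation, PCR amplification and Illumina NextSeq500 sequencing. Binding signal is the quotient of each hexamer's read frequency for a factor and its frequency for the tag-only sample.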

ELK1 = molecular target: T2, ELK1 (Homo sapiens, UniProt P19419 1-428)
T2 sequence: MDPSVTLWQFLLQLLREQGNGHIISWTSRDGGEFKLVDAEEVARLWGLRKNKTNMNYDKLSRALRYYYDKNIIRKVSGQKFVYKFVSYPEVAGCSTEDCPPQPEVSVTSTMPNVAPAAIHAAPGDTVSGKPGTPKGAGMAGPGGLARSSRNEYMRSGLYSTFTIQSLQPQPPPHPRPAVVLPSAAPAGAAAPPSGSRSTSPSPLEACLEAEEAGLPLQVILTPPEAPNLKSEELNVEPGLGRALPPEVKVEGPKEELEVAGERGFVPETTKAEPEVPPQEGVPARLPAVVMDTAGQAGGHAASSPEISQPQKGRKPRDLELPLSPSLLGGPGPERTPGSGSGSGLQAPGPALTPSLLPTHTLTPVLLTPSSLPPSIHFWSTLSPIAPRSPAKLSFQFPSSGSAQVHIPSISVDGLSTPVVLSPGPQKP
Method in brief: as §1

GABPA = molecular target: T3, GABPA (Homo sapiens, UniProt Q06546 1-454)
T3 sequence: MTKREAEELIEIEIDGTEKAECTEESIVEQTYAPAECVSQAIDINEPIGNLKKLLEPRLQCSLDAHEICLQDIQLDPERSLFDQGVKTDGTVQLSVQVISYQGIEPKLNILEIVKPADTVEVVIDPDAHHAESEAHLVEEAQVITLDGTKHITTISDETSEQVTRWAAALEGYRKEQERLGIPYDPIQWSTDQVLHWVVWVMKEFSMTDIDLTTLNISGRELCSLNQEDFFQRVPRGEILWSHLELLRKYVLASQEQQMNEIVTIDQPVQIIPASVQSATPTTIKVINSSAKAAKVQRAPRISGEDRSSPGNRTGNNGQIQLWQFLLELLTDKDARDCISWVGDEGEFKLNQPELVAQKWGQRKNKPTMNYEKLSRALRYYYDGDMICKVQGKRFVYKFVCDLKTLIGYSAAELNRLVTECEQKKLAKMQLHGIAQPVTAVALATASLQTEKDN
Method in brief: as §1

ERG = molecular target: T4, ERG (Homo sapiens, UniProt P11308 1-479)
T4 sequence: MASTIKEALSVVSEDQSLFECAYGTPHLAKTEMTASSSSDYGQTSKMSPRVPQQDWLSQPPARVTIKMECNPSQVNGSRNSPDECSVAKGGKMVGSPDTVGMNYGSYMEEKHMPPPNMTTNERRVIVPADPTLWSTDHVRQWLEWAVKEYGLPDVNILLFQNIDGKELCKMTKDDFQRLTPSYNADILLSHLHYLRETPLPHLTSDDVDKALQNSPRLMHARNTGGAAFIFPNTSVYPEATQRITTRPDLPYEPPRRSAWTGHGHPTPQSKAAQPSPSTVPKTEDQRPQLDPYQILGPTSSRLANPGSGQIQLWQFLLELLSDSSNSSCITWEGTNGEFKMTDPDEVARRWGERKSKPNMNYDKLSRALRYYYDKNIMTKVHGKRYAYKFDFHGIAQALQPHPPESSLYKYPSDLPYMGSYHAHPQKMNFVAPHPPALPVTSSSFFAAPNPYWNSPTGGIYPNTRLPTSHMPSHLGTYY
Method in brief: as §1

ELF1 = ELF1 (Homo sapiens, UniProt P32519 1-619)
Method in brief: as §1

EHF = molecular target: T5, EHF (Homo sapiens, UniProt Q9NZC4 1-300)
T5 sequence: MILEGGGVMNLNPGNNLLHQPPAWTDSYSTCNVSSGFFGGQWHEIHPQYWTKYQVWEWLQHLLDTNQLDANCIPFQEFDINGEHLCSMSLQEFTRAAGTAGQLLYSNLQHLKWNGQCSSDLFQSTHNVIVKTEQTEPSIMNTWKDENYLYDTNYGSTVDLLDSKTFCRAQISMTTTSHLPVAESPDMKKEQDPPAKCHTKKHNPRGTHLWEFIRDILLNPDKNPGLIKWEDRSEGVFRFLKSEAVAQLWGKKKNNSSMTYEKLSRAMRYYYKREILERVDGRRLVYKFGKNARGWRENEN
Method in brief: as §1

SPI1 = SPI1 (Homo sapiens, UniProt P17947 1-270)
Method in brief: as §1

SPIB = SPIB (Homo sapiens, UniProt Q01892 1-262)
Method in brief: as §1

ELK3 = molecular target: T6, ELK3 (Homo sapiens, UniProt P41970 1-407)
T6 sequence: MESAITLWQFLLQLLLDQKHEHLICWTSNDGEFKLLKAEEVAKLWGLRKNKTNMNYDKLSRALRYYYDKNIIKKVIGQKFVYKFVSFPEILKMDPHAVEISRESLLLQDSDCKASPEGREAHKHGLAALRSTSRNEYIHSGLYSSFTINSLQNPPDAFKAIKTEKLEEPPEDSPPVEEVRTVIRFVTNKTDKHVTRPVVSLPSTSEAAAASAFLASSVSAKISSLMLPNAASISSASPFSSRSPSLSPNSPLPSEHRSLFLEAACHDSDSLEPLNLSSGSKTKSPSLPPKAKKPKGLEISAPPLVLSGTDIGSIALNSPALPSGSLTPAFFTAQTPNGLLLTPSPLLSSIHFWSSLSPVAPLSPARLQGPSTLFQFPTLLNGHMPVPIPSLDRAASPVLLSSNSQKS
Method in brief: as §1

FEV = molecular target: T7, FEV (Homo sapiens, UniProt Q99581 1-238)
T7 sequence: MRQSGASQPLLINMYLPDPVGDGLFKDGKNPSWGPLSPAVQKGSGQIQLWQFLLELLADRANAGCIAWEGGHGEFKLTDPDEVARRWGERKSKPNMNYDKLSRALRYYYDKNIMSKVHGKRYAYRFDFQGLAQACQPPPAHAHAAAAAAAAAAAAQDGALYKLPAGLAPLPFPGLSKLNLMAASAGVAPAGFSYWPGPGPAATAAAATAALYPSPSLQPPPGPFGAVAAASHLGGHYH
Method in brief: as §1

ETV5 = ETV5 (Homo sapiens, UniProt P41161 1-510)
Method in brief: as §1

SPIC = molecular target: T8, SPIC (Homo sapiens, UniProt Q8N5J4 1-248)
T8 sequence: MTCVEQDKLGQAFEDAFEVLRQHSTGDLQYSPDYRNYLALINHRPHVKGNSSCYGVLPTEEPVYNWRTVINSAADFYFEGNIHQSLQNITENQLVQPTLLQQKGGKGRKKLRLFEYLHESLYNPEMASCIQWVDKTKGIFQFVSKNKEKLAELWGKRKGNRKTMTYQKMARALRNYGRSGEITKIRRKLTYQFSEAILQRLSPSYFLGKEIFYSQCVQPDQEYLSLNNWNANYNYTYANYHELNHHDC
Method in brief: as §1

ELF4 = ELF4 (Homo sapiens, UniProt Q99607 1-663)
Method in brief: as §1

ELK4 = molecular target: T9, ELK4 (Homo sapiens, UniProt P28324-2 1-405)
T9 sequence: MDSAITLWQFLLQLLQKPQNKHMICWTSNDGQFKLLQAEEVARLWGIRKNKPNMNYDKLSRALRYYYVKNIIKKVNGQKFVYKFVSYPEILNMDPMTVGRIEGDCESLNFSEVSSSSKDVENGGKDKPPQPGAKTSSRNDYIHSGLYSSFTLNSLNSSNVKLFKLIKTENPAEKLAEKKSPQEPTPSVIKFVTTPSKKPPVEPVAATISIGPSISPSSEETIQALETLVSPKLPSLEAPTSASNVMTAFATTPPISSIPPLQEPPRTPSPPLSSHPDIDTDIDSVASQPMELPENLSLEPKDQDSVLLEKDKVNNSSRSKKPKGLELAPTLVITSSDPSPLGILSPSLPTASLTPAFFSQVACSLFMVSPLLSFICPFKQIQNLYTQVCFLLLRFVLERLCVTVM
Method in brief: as §1

ETV2 = molecular target: T10, ETV2 (Homo sapiens, UniProt O00321 1-342)
T10 sequence: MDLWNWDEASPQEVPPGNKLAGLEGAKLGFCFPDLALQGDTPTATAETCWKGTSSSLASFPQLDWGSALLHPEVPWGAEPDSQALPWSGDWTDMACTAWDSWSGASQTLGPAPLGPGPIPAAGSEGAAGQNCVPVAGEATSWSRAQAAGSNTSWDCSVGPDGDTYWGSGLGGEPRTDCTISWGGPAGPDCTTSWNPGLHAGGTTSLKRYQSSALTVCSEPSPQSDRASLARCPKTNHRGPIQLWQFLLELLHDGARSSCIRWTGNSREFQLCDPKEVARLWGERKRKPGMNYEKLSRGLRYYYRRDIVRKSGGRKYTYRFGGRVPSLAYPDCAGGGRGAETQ
Method in brief: as §1

ELF3 = molecular target: T11, ELF3 (Homo sapiens, UniProt P78545 1-371)
T11 sequence: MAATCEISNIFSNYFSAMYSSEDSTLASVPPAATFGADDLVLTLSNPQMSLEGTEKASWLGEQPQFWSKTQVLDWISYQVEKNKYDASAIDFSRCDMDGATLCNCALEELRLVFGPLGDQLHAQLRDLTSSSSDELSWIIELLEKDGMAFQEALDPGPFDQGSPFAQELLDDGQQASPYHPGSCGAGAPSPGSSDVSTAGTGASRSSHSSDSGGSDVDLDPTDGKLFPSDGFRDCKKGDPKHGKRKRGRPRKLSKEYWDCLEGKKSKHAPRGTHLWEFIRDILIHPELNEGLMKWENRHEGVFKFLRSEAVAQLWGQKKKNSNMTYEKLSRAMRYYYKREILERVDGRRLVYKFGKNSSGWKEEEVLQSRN
Method in brief: as §1

ETV1 = ETV1 (Homo sapiens, UniProt P50549 1-477)
Method in brief: as §1

Sequence of ETV1 (P50549 whole entry): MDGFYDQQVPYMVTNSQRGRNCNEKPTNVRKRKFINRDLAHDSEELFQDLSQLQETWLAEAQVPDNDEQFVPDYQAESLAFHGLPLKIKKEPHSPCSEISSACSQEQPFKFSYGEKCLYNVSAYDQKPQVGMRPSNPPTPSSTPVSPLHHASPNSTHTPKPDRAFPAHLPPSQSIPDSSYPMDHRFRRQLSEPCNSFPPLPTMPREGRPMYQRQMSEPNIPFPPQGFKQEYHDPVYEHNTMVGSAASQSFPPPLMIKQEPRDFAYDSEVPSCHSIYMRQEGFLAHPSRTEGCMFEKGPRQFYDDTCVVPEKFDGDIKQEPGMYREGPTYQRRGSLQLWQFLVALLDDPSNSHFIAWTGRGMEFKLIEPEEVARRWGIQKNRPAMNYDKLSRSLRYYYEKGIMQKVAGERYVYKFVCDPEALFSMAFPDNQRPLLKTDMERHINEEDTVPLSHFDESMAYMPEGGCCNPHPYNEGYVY
Sequence of ETV5 (P41161 whole entry): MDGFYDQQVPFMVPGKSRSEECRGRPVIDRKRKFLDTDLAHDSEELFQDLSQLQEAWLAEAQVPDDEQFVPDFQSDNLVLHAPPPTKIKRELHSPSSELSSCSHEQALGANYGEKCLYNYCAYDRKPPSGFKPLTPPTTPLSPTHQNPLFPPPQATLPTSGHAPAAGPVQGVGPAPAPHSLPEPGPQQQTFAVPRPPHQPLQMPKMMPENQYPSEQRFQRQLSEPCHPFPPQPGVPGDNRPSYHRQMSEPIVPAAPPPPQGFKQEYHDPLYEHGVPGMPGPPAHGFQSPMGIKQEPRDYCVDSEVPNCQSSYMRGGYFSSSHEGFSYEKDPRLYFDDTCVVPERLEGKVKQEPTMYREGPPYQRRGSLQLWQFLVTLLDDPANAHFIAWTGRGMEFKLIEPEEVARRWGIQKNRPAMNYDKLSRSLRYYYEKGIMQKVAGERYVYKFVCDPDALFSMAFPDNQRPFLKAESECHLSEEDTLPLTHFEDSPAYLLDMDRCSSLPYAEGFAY
Sequence of ELF1 (P32519 whole entry): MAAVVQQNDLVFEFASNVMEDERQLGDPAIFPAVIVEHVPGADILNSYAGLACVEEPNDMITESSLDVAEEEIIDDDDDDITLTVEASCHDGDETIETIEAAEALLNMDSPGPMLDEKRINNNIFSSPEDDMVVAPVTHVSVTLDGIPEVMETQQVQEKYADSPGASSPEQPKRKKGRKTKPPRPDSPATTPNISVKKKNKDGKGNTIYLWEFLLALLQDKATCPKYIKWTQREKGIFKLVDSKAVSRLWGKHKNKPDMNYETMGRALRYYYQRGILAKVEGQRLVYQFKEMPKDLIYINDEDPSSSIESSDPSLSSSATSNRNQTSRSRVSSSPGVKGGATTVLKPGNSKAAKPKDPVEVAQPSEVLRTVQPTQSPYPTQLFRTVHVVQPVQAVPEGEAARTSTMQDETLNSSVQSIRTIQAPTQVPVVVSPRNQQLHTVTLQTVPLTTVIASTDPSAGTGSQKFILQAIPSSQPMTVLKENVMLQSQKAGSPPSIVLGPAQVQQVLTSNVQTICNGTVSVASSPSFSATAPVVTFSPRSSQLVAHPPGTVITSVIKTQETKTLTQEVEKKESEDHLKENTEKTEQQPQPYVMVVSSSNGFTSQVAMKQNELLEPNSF
Sequence of ELF4 (Q99607 whole entry): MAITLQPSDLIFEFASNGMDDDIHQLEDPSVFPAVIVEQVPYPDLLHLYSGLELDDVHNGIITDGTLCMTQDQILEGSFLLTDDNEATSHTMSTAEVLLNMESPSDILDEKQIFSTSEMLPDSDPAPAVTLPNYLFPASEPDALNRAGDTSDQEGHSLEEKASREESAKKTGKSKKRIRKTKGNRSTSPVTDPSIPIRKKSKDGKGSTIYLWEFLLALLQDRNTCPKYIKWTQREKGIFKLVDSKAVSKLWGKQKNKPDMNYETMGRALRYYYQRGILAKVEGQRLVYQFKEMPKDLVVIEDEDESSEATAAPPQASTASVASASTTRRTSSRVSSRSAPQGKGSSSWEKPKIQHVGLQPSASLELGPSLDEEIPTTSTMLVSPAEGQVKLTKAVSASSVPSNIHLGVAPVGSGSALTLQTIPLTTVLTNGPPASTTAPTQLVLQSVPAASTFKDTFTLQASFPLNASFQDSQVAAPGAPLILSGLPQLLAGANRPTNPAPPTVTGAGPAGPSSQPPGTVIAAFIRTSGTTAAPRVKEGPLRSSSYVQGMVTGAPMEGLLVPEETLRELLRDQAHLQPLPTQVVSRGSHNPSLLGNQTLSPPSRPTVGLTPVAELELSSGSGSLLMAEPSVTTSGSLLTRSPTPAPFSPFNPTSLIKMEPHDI
Sequence of SPIB (Q01892 whole entry): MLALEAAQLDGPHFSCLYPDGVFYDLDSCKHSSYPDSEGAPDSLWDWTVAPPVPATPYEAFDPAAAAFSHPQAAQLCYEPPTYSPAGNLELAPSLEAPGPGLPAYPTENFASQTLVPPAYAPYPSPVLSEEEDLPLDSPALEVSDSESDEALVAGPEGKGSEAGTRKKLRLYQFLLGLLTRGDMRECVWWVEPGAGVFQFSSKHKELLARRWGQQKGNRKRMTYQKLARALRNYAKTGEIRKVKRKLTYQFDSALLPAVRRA

In the case of TGCCCT, the binding signal (FLI1) is reported as 1.21 fold enrichment (6-mer frequency, TF over GST control), the binding signal (ELK1) is reported as 1.25 fold enrichment (6-mer frequency, TF over GST control) and the binding signal (GABPA) is reported as 1.21 fold enrichment (6-mer frequency, TF over GST control). The binding signal (ERG) was 1.09 fold enrichment (6-mer frequency, TF over GST control), the binding signal (ELF1) was 1.25 fold enrichment (6-mer frequency, TF over GST control) and the binding signal (EHF) was 1.12 fold enrichment (6-mer frequency, TF over GST control). The binding signal (SPI1) was 1.15 fold enrichment (6-mer frequency, TF over GST control), the binding signal (SPIB) was 1.16 fold enrichment (6-mer frequency, TF over GST control) and the binding signal (ELK3) was 1.07 fold enrichment (6-mer frequency, TF over GST control). For the same sequence, the binding signal (FEV) was 1.18 fold enrichment (6-mer frequency, TF over GST control), the binding signal (ETV5) was 1.11 fold enrichment (6-mer frequency, TF over GST control) and the binding signal (SPIC) was 1.2 fold enrichment (6-mer frequency, TF over GST control). The binding signal (ELF4) was 1.12 fold enrichment (6-mer frequency, TF over GST control), the binding signal (ELK4) was 1.25 fold enrichment (6-mer frequency, TF over GST control) and the binding signal (ETV2) was 1.13 fold enrichment (6-mer frequency, TF over GST control). The binding signal (ELF3) was 1.27 fold enrichment (6-mer frequency, TF over GST control) and the binding signal (ETV1) was 1.08 fold enrichment (6-mer frequency, TF over GST control).
